The source of these data is PubChem BioAssay (Tox21).

Values without a mark were called inactive. Results filed as inconclusive are left out. A call without a number means that no potency is given here. Calls of active or inactive are those of the source. Calls come from the whole dose curve; as a rule, active = well fitted curve in the direction sought with a large enough effect in the repeat runs; inconclusive = weak or mixed curves; inactive = no such curve, though single readings can be large; an effect the other way counts as inactive or inconclusive.

One assay can be described thus: qHTS assay for small molecule disruptors of the mitochondrial membrane potential (AID 720635). Note: potency is the fitted concentration of half-maximal effect. Particulars: HepG2 mitochondrial membrane potential, Mito-MPS dye ratio; series mostly up to 83.2 µM. In a few lines:
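Mitochondrial membrane potential tracked with Mito-MPS dye, red aggregates (ex 540/em 590 nm) against green monomers (ex 490/em 535 nm). Compound treatment 1 hr at 37C, dye 30 min in HepG2.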
Background: qHTS replaces the single test concentration by a dilution series.
On to `C1CCC2(CCCCO2)OC1`, for which the Potency entry was “inactive”.
As to `COc1c(N2CCNC(C)C2)c(F)cc2c(=O)c(C(=O)O)cn(C3CC3)c12` (stereo not drawn), the Potency result is “inactive”.
With `O=C(O)Cc1csc(-c2ccc(Cl)cc2)n1`, the Potency entry was “inactive”.
The same measure, in the same setting: with `CCCCCCC#CC(=O)OC` the entry was “inactive”; with `CC(=O)NC(=O)c1ccccc1O`, “inactive”; with `Cc1nc2ccc(CN(C)c3ccc(C(=O)N[C@@H](CCC(=O)O)C(=O)O)s3)cc2c(=O)[nH]1`, “inactive”.
Same read-out and setting: with `NC(CCC(=O)O)C(=O)O` (stereo not drawn) the entry was “inactive”; with `Cc1ncc(COP(=O)(O)O)c(C=O)c1O`, “inactive”; with `N[C@@H](CCC(=O)O)C(=O)O`, “inactive”.
On the same count and under the same terms, with `CCCC[N+](C)(CCCC)CCCC` the entry was “inactive”; with `C=CC(=O)OCCCl`, “inactive”; with `C=CCCC(=O)O`, “inactive”.
On to `CCC(C(=O)NC(=O)NC(C)=O)c1ccccc1` (stereo not drawn), for which the Potency entry was “inactive”.
The same measure, in the same setting: with `CCCCOC(=O)CCC(C)=O` the entry was “inactive”; with `C[N+]12CCC(CC1)C(OC(=O)C(O)(c1ccccc1)c1ccccc1)C2` (stereo not drawn), “inactive”; with `Nc1c2c(nc3c1CCC3)CCCC2`, “inactive”.
Still for that read-out and setting: with `Cc1ccc(-c2ncc(Cl)cc2-c2ccc(S(C)(=O)=O)cc2)cn1` the entry was “inactive”; with `O=C(O)c1cn(C2CC2)c2cc(N3CCNCC3)c(F)cc2c1=O`, “inactive”.
With `CC1CCC(CO)CC1` (stereo not drawn), the Potency entry is “inactive”.
With `COc1ccnc(CS(=O)c2nc3cc(OC(F)F)ccc3[nH]2)c1OC` (stereo not drawn), the Potency entry is “inactive”.
For `N[C@H](C(=O)O)[C@@H](O)c1ccc(O)c(O)c1`, the Potency was 26.6 µM (active).

Another assay can be described thus: qHTS assay to test for compound auto fluorescence at 590 nm (red) in HepG2 cells (AID 720674). The settings on record: HepG2 autofluorescence, red 540/590 nm, 1 h; series mostly up to 91.3 µM. Put shortly: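 Red autofluorescence (Ex/Em 540/590 nm, Rose Bengal sodium equivalents) was measured in HepG2 cells, 2,000 per well in MEM plus 10% FBS, plated overnight at 37 C. Readings were taken 1 hr after adding 23 nL compound or DMSO, at 37 C and 5% CO2.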
Consider `Cc1ncc([C@@H](CCCCCCc2ccc3c(n2)NCCC3)CC(=O)O)cn1`, for which the outcome was inactive.
The same measure, in the same setting: with `O=C1NC(=O)C2CC=CCC12` (stereo not drawn) the entry was “inactive”.
`CCCCc1nc(Cl)c(CO)n1Cc1ccc(-c2ccccc2-c2nn[nH]n2)cc1`: the result was inactive.
Regarding `Cc1ccccc1N=C(N)N=C(N)N`, the call was inactive.
The same measure, in the same setting: with `O=S(=O)(O)c1cccc(S(=O)(=O)O)c1` the entry was “inactive”.
For `C1CCC2(CCCCO2)OC1`, the result was inactive.
Still for that read-out and setting: with `COc1c(N2CCNC(C)C2)c(F)cc2c(=O)c(C(=O)O)cn(C3CC3)c12` (stereo not drawn) the entry was “inactive”; with `CC[N+](CC)(CC(=O)Nc1c(C)cccc1C)Cc1ccccc1` (tested in a mixture with another compound), “inactive”.
Same read-out and setting: with `O=C(O)Cc1csc(-c2ccc(Cl)cc2)n1` the entry was “inactive”; with `CCCCCCC#CC(=O)OC`, “inactive”; with `CCCCN(CCC(=O)OCC)C(C)=O`, “inactive”.
As to `CC(=O)NC(=O)c1ccccc1O`, the compound was called inactive.
Same read-out and setting: with `CC[N+](CC)(CC)CCOc1cccc(OCC[N+](CC)(CC)CC)c1OCC[N+](CC)(CC)CC` the entry was “inactive”.
Still for that read-out and setting: with `Cc1nc2ccc(CN(C)c3ccc(C(=O)N[C@@H](CCC(=O)O)C(=O)O)s3)cc2c(=O)[nH]1` the entry was “inactive”; with `NC(CCC(=O)O)C(=O)O` (stereo not drawn), “inactive”.
Still for that read-out and setting: with `CCOC(=O)OC(C)OC1=C(C(=O)Nc2ccccn2)N(C)S(=O)(=O)c2ccccc21` (stereo not drawn) the entry was “inactive”; with `Cc1ncc(COP(=O)(O)O)c(C=O)c1O`, “inactive”.
As for `N[C@@H](CCC(=O)O)C(=O)O`, the result was inactive.
The same measure, in the same setting: with `CCCC[N+](C)(CCCC)CCCC` the entry was “inactive”.
Consider `CO[C@@]1(NC(=O)C(C(=O)O)c2ccc(O)cc2)C(=O)N2C(C(=O)O)=C(CSc3nnnn3C)CO[C@@H]21` (stereo partly drawn), for which the fluorescence, relative to Rose Bengal is 0.111% [at 18.6 µM].
For `C=CC(=O)OCCCl`, the result was inactive.
Same read-out and setting: with `CC1=C(C/C=C(\C)CCC[C@H](C)CCC[C@H](C)CCCC(C)C)C(=O)c2ccccc2C1=O` the entry was “inactive”; with `C=CCCC(=O)O`, “inactive”.
`CCC(C(=O)NC(=O)NC(C)=O)c1ccccc1` (stereo not drawn): the compound was called inactive.
Same read-out and setting: with `CCCCOC(=O)CCC(C)=O` the entry was “inactive”.
For `C[N+]12CCC(CC1)C(OC(=O)C(O)(c1ccccc1)c1ccccc1)C2` (stereo not drawn), the fluorescence, relative to Rose Bengal was 0.0225% [at 18.6 µM].
On to `CCCCCCCCCC[N+](C)(C)[O-]`, for which the compound was called inactive.
Same read-out and setting: with `CC(C)(N)C#N` the entry was “inactive”; with `Nc1c2c(nc3c1CCC3)CCCC2`, “inactive”; with `Cc1ccc(-c2ncc(Cl)cc2-c2ccc(S(C)(=O)=O)cc2)cn1`, “inactive”.
`O=C(O)c1cn(C2CC2)c2cc(N3CCNCC3)c(F)cc2c1=O`: the fluorescence, relative to Rose Bengal was -0.332% [at 18.6 µM].
Consider `CC1CCC(CO)CC1` (stereo not drawn), for which the compound was called inactive.
For the compound `FB(F)F`, the call was inactive.
On to `COc1ccnc(CS(=O)c2nc3cc(OC(F)F)ccc3[nH]2)c1OC` (stereo not drawn), for which the result was inactive.
On to `O=S(=O)(O)c1cc(O)c(O)c(S(=O)(=O)O)c1`, for which the call was inactive.
As for `N[C@H](C(=O)O)[C@@H](O)c1ccc(O)c(O)c1`, the compound was classed as inactive.

A further assay in a line: qHTS assay to test for compound auto fluorescence at 535 nm (green) in HepG2 cells (AID 720675). Particulars: green autofluorescence 485/535 nm, 1 h; series mostly up to 91.3 µM.
With `Cc1ncc([C@@H](CCCCCCc2ccc3c(n2)NCCC3)CC(=O)O)cn1`, the call was inactive.
The same measure, in the same setting: with `O=C1NC(=O)C2CC=CCC12` (stereo not drawn) the entry was “inactive”.
Same read-out and setting: with `CCCCc1nc(Cl)c(CO)n1Cc1ccc(-c2ccccc2-c2nn[nH]n2)cc1` the entry was “inactive”; with `Cc1ccccc1N=C(N)N=C(N)N`, “inactive”; with `O=S(=O)(O)c1cccc(S(=O)(=O)O)c1`, “inactive”.
Same read-out and setting: with `C1CCC2(CCCCO2)OC1` the entry was “inactive”.
`COc1c(N2CCNC(C)C2)c(F)cc2c(=O)c(C(=O)O)cn(C3CC3)c12` (stereo not drawn): the outcome was inactive.
Take `CC[N+](CC)(CC(=O)Nc1c(C)cccc1C)Cc1ccccc1` (tested in a mixture with another compound): the call was inactive.
Same read-out and setting: with `O=C(O)Cc1csc(-c2ccc(Cl)cc2)n1` the entry was “inactive”; with `CCCCCCC#CC(=O)OC`, “inactive”; with `CCCCN(CCC(=O)OCC)C(C)=O`, “inactive”.
For the compound `CC(=O)NC(=O)c1ccccc1O`, the outcome was inactive.
For the compound `CC[N+](CC)(CC)CCOc1cccc(OCC[N+](CC)(CC)CC)c1OCC[N+](CC)(CC)CC`, the result was inactive.
Same read-out and setting: with `Cc1nc2ccc(CN(C)c3ccc(C(=O)N[C@@H](CCC(=O)O)C(=O)O)s3)cc2c(=O)[nH]1` the entry was “inactive”; with `NC(CCC(=O)O)C(=O)O` (stereo not drawn), “inactive”; with `CCOC(=O)OC(C)OC1=C(C(=O)Nc2ccccn2)N(C)S(=O)(=O)c2ccccc21` (stereo not drawn), “inactive”.
Regarding `Cc1ncc(COP(=O)(O)O)c(C=O)c1O`, the compound was called inactive.
As for `N[C@@H](CCC(=O)O)C(=O)O`, the outcome was inactive.
In the case of `CCCC[N+](C)(CCCC)CCCC`, the outcome was inactive.
On to `CO[C@@]1(NC(=O)C(C(=O)O)c2ccc(O)cc2)C(=O)N2C(C(=O)O)=C(CSc3nnnn3C)CO[C@@H]21` (stereo partly drawn), for which the fluorescence, % of fluorescein control is -0.0745% [at 18.6 µM].
For `C=CC(=O)OCCCl`, the compound was classed as inactive.
Still for that read-out and setting: with `CC1=C(C/C=C(\C)CCC[C@H](C)CCC[C@H](C)CCCC(C)C)C(=O)c2ccccc2C1=O` the entry was “inactive”.
Same read-out and setting: with `C=CCCC(=O)O` the entry was “inactive”; with `CCC(C(=O)NC(=O)NC(C)=O)c1ccccc1` (stereo not drawn), “inactive”.
Consider `CCCCOC(=O)CCC(C)=O`, for which the result was inactive.
Turning to `C[N+]12CCC(CC1)C(OC(=O)C(O)(c1ccccc1)c1ccccc1)C2` (stereo not drawn), the fluorescence, % of fluorescein control was -0.0019% [at 18.6 µM].
For `CCCCCCCCCC[N+](C)(C)[O-]`, the compound was called inactive.
On the same count and under the same terms, with `CC(C)(N)C#N` the entry was “inactive”; with `Nc1c2c(nc3c1CCC3)CCCC2`, “inactive”.
The same measure, in the same setting: with `Cc1ccc(-c2ncc(Cl)cc2-c2ccc(S(C)(=O)=O)cc2)cn1` the entry was “inactive”.
In the case of `O=C(O)c1cn(C2CC2)c2cc(N3CCNCC3)c(F)cc2c1=O`, the fluorescence, % of fluorescein control was 0.0071% [at 18.6 µM].
`CC1CCC(CO)CC1` (stereo not drawn): the outcome was inactive.
Consider `FB(F)F`, for which the compound was classed as inactive.
With `COc1ccnc(CS(=O)c2nc3cc(OC(F)F)ccc3[nH]2)c1OC` (stereo not drawn), the call was inactive.
Turning to `O=S(=O)(O)c1cc(O)c(O)c(S(=O)(=O)O)c1`, the compound was called inactive.
Regarding `N[C@H](C(=O)O)[C@@H](O)c1ccc(O)c(O)c1`, the compound was classed as inactive.
